The record followed here is publication PMC7862700, “An all-to-all approach to the identification of sequence-specific readers for epigenetic DNA modifications on cytosine”.

The first assay deals with T1, ETS2 (Homo sapiens, UniProt P15036 1-469).
T1 sequence: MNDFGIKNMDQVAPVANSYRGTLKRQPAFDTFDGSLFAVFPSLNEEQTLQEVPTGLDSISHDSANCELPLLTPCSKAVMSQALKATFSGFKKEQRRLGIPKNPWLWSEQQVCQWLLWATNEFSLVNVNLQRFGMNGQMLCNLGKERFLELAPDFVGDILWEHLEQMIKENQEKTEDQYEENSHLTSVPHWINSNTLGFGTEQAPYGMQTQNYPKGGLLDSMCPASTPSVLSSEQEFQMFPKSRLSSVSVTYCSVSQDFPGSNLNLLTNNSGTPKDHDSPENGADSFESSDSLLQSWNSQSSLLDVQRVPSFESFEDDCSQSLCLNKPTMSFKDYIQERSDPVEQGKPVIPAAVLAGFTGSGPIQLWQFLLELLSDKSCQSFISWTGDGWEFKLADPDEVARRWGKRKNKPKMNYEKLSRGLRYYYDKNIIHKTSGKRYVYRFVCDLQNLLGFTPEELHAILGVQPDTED
The assay is described as follows: DAPPL (digital affinity profiling via proximity ligation, sequencing); 10 mM Tris-HCl pH 7.5, 50 mM NaCl, 1 mM DTT, 4% glycerol, room temperature, 30 min; GST-TFs on glutathione beads, 16-mer random dsDNA library, 0.1% formaldehyde crosslink after washing; high values mean tight binding. Particulars: protein: recombinant; tags: N-terminal GST; dsDNA, one strand shown. In short, it runs like this: (§1)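 After expression in yeast as GST fusions, human transcription factors were bound to glutathione beads, DNA-barcoded and mixed with a tag-only sample. The pools were incubated with 200 nmole of a 16-mer random double-stranded DNA library in Tris/NaCl/DTT/glycerol buffer (30 min, room temperature), washed and crosslinked with 0.1% formaldehyde. Proximity ligation with BsaI/T4 ligase ran for 1 h at 37 °C, before PCR amplification and sequencing on an Illumina NextSeq500. Binding signal is a hexamer's read frequency for a factor divided by its frequency for the tag-only sample.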
Turning to CCGCAA, the binding signal was 1.47 fold enrichment (6-mer frequency, TF over GST control).
AAGTTG: the binding signal is 1.11 fold enrichment (6-mer frequency, TF over GST control).
In the case of GTCCCG, the binding signal was 1.22 fold enrichment (6-mer frequency, TF over GST control).
Regarding TATCTG, the binding signal is 1.11 fold enrichment (6-mer frequency, TF over GST control).
Same read-out and setting: the figure for TTCCCT is 1.75 fold enrichment (6-mer frequency, TF over GST control); for TATGCA it is 1.29 fold enrichment (6-mer frequency, TF over GST control); for AAAGGG it is 1.13 fold enrichment (6-mer frequency, TF over GST control).
On the same count and under the same terms, the figure for TAGCAT is 1.11 fold enrichment (6-mer frequency, TF over GST control); for TGCACT it is 1.32 fold enrichment (6-mer frequency, TF over GST control); for CCGACA it is 1.26 fold enrichment (6-mer frequency, TF over GST control).
On the same count and under the same terms, the figure for CTTACA is 1.14 fold enrichment (6-mer frequency, TF over GST control).
As for GCTCAT, the binding signal is 1.26 fold enrichment (6-mer frequency, TF over GST control).
Same read-out and setting: then TGCTAC, with 1.23 fold enrichment (6-mer frequency, TF over GST control); and CCGGCC, with 1.05 fold enrichment (6-mer frequency, TF over GST control); and GAAGCT, with 1.54 fold enrichment (6-mer frequency, TF over GST control).
Still for that read-out and setting: then GCGACC, with 1.19 fold enrichment (6-mer frequency, TF over GST control); and ATGGCT, with 1.32 fold enrichment (6-mer frequency, TF over GST control).
Same read-out and setting: then CATCAC, with 1.12 fold enrichment (6-mer frequency, TF over GST control).
As to CGTTCA, the binding signal is 1.12 fold enrichment (6-mer frequency, TF over GST control).
On to ATATTC, for which the binding signal is 1.2 fold enrichment (6-mer frequency, TF over GST control).

The target in the next assay is T2, SPDEF (Homo sapiens, UniProt O95238 1-335).
T2 sequence: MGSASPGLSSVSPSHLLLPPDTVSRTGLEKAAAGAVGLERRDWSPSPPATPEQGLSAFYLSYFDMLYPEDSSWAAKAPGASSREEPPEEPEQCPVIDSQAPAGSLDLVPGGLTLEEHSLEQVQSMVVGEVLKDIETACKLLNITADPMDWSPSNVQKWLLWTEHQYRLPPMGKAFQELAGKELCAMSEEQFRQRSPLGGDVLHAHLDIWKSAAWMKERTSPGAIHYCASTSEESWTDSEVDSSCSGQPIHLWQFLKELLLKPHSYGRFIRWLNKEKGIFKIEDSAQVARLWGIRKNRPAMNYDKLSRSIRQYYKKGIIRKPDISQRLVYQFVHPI
The assay is described as above. As to conditions: protein: recombinant; tags: N-terminal GST; dsDNA, one strand shown. In short, it runs like this:
as §1
Turning to ACAATG, the binding signal was 1.03 fold enrichment (6-mer frequency, TF over GST control).
Same read-out and setting: the figure for AATAAC is 1.21 fold enrichment (6-mer frequency, TF over GST control); for GCGTCC it is 1.56 fold enrichment (6-mer frequency, TF over GST control).
Same read-out and setting: then ATTATC, with 1.34 fold enrichment (6-mer frequency, TF over GST control).
Still for that read-out and setting: the figure for CGCCTC is 1.39 fold enrichment (6-mer frequency, TF over GST control).
As for TCTCAA, the binding signal is 1.23 fold enrichment (6-mer frequency, TF over GST control).
Still for that read-out and setting: the figure for GATATG is 1.24 fold enrichment (6-mer frequency, TF over GST control); for CGTCAC it is 1.21 fold enrichment (6-mer frequency, TF over GST control).
Regarding TGTTAC, the binding signal is 1.54 fold enrichment (6-mer frequency, TF over GST control).
Still for that read-out and setting: the figure for CCCGGA is 3.97 fold enrichment (6-mer frequency, TF over GST control); for AAGGTA it is 1.16 fold enrichment (6-mer frequency, TF over GST control); for CATGAT it is 1.01 fold enrichment (6-mer frequency, TF over GST control).
The same measure, in the same setting: then GTAATC, with 1.12 fold enrichment (6-mer frequency, TF over GST control); and TTTAAT, with 1.17 fold enrichment (6-mer frequency, TF over GST control).
CTCTCC: the binding signal is 1.22 fold enrichment (6-mer frequency, TF over GST control).
Same read-out and setting: then AAGAAT, with 1.07 fold enrichment (6-mer frequency, TF over GST control); and GTTTCA, with 1.22 fold enrichment (6-mer frequency, TF over GST control); and CACTTC, with 3.55 fold enrichment (6-mer frequency, TF over GST control).
The same measure, in the same setting: the figure for CTCAAA is 1.14 fold enrichment (6-mer frequency, TF over GST control).
The same measure, in the same setting: then CCCGGC, with 1.28 fold enrichment (6-mer frequency, TF over GST control).
Turning to CCGCAA, the binding signal is 1.36 fold enrichment (6-mer frequency, TF over GST control).
Same read-out and setting: the figure for AAGTTG is 1.02 fold enrichment (6-mer frequency, TF over GST control).
Regarding GTCCCG, the binding signal was 1.34 fold enrichment (6-mer frequency, TF over GST control).
Still for that read-out and setting: then TATCTG, with 1.13 fold enrichment (6-mer frequency, TF over GST control).
Still for that read-out and setting: the figure for TTCCCT is 1.47 fold enrichment (6-mer frequency, TF over GST control); for TATGCA it is 1.36 fold enrichment (6-mer frequency, TF over GST control).
The same measure, in the same setting: the figure for AAAGGG is 1.04 fold enrichment (6-mer frequency, TF over GST control); for TAGCAT it is 1.21 fold enrichment (6-mer frequency, TF over GST control).
With TGCACT, the binding signal is 1.4 fold enrichment (6-mer frequency, TF over GST control).
Same read-out and setting: then CCGACA, with 1.27 fold enrichment (6-mer frequency, TF over GST control); and CTTACA, with 1.34 fold enrichment (6-mer frequency, TF over GST control); and GCTCAT, with 1.12 fold enrichment (6-mer frequency, TF over GST control).
Still for that read-out and setting: the figure for TGCTAC is 1.26 fold enrichment (6-mer frequency, TF over GST control); for CCGGCC it is 1.38 fold enrichment (6-mer frequency, TF over GST control).
Still for that read-out and setting: the figure for GAAGCT is 1.51 fold enrichment (6-mer frequency, TF over GST control); for GCGACC it is 1.14 fold enrichment (6-mer frequency, TF over GST control); for ATGGCT it is 1.23 fold enrichment (6-mer frequency, TF over GST control).
CATCAC: the binding signal was 1.15 fold enrichment (6-mer frequency, TF over GST control).
Take CGTTCA: the binding signal is 1.14 fold enrichment (6-mer frequency, TF over GST control).
Still for that read-out and setting: then ATATTC, with 1.26 fold enrichment (6-mer frequency, TF over GST control).

The target of another assay is T3, ETV7 (Homo sapiens, UniProt Q9Y603 1-341).
T3 sequence: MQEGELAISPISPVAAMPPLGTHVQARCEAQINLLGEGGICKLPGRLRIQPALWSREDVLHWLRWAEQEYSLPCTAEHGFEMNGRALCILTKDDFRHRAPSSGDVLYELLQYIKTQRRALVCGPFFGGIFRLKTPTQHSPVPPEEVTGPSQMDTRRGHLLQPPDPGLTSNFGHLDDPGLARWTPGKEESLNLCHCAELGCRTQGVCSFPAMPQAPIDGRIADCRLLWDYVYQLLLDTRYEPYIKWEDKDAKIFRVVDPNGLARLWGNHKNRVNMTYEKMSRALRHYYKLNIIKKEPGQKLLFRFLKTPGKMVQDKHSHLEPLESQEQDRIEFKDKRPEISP
The description is as above. Particulars: protein: recombinant; tags: N-terminal GST; dsDNA, one strand shown. In short, it runs like this:
as §1
For ACAATG, the binding signal is 1.12 fold enrichment (6-mer frequency, TF over GST control).
With AATAAC, the binding signal was 1.25 fold enrichment (6-mer frequency, TF over GST control).
For GCGTCC, the binding signal is 1.17 fold enrichment (6-mer frequency, TF over GST control).
Still for that read-out and setting: the figure for ATTATC is 1.18 fold enrichment (6-mer frequency, TF over GST control); for CGCCTC it is 1.26 fold enrichment (6-mer frequency, TF over GST control).
The same measure, in the same setting: then TCTCAA, with 1.17 fold enrichment (6-mer frequency, TF over GST control); and GATATG, with 1.07 fold enrichment (6-mer frequency, TF over GST control); and CGTCAC, with 1.13 fold enrichment (6-mer frequency, TF over GST control).
Same read-out and setting: the figure for TGTTAC is 1.42 fold enrichment (6-mer frequency, TF over GST control).
Regarding CCCGGA, the binding signal is 2.48 fold enrichment (6-mer frequency, TF over GST control).
For the sequence AAGGTA, the binding signal is 1.18 fold enrichment (6-mer frequency, TF over GST control).
The same measure, in the same setting: then CATGAT, with 1.02 fold enrichment (6-mer frequency, TF over GST control); and GTAATC, with 1.17 fold enrichment (6-mer frequency, TF over GST control); and TTTAAT, with 1.46 fold enrichment (6-mer frequency, TF over GST control).
The same measure, in the same setting: then CTCTCC, with 1.31 fold enrichment (6-mer frequency, TF over GST control); and AAGAAT, with 1.1 fold enrichment (6-mer frequency, TF over GST control); and GTTTCA, with 1.21 fold enrichment (6-mer frequency, TF over GST control).
The same measure, in the same setting: the figure for CACTTC is 3.64 fold enrichment (6-mer frequency, TF over GST control); for CTCAAA it is 1.14 fold enrichment (6-mer frequency, TF over GST control); for CCCGGC it is 1.13 fold enrichment (6-mer frequency, TF over GST control).
Regarding CCGCAA, the binding signal was 1.32 fold enrichment (6-mer frequency, TF over GST control).
As for AAGTTG, the binding signal is 1.26 fold enrichment (6-mer frequency, TF over GST control).
The same measure, in the same setting: then GTCCCG, with 1.19 fold enrichment (6-mer frequency, TF over GST control); and TATCTG, with 1.2 fold enrichment (6-mer frequency, TF over GST control); and TTCCCT, with 1.55 fold enrichment (6-mer frequency, TF over GST control).
On the same count and under the same terms, the figure for TATGCA is 1.18 fold enrichment (6-mer frequency, TF over GST control); for AAAGGG it is 1.09 fold enrichment (6-mer frequency, TF over GST control).
The same measure, in the same setting: then TAGCAT, with 1.11 fold enrichment (6-mer frequency, TF over GST control).
Regarding TGCACT, the binding signal is 1.42 fold enrichment (6-mer frequency, TF over GST control).
Same read-out and setting: then CCGACA, with 1.13 fold enrichment (6-mer frequency, TF over GST control).
Regarding CTTACA, the binding signal was 1.23 fold enrichment (6-mer frequency, TF over GST control).
Consider GCTCAT, for which the binding signal was 1.23 fold enrichment (6-mer frequency, TF over GST control).
Still for that read-out and setting: then TGCTAC, with 1.23 fold enrichment (6-mer frequency, TF over GST control).
Still for that read-out and setting: then CCGGCC, with 1.16 fold enrichment (6-mer frequency, TF over GST control); and GAAGCT, with 1.54 fold enrichment (6-mer frequency, TF over GST control).
Take GCGACC: the binding signal was 1.06 fold enrichment (6-mer frequency, TF over GST control).
On the same count and under the same terms, the figure for ATGGCT is 1.34 fold enrichment (6-mer frequency, TF over GST control); for CATCAC it is 1.08 fold enrichment (6-mer frequency, TF over GST control).
With CGTTCA, the binding signal is 1.07 fold enrichment (6-mer frequency, TF over GST control).
As to ATATTC, the binding signal is 1.24 fold enrichment (6-mer frequency, TF over GST control).
